Laboratory results published in PubChem BioAssay (NCI).
This is part of a sample that, as a whole, favours compounds with a hit. Of some 83,000 tested, about 20% had one in any assay.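 Cells were grown in 96-well plates and exposed to the test compound at a single concentration for 48 hours; results are reported as percent growth, with values below 10 considered active.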 Activity calls are given as the source filed them.

Assays:
Assay in all cases: NCI-60 one-dose screen, 48 h (100 = growth as untreated, 0 = no growth, -100 = all killed)
Conditions in all cases: 10 µM unless noted
SR leukemia = test system: SR leukemia
RPMI-8226 leukemia = test system: RPMI-8226 leukemia
OVCAR-8 ovarian = test system: OVCAR-8 ovarian
OVCAR-5 ovarian = test system: OVCAR-5 ovarian
OVCAR-4 ovarian = test system: OVCAR-4 ovarian
SK-OV-3 ovarian = test system: SK-OV-3 ovarian
IGROV1 ovarian = test system: IGROV1 ovarian
OVCAR-3 ovarian = test system: OVCAR-3 ovarian
HS 578T breast = test system: HS 578T breast
NCI/ADR-RES ovarian = test system: NCI/ADR-RES ovarian
T-47D breast = test system: T-47D breast
BT-549 breast = test system: BT-549 breast
MDA-MB-435 melanoma = test system: MDA-MB-435 melanoma
SW-620 colon = test system: SW-620 colon
MCF7 breast = test system: MCF7 breast
HCT-116 colon = test system: HCT-116 colon
HCC-2998 colon = test system: HCC-2998 colon
KM12 colon = test system: KM12 colon

Measured: growth

COc1ccc(-c2nc(SCCC(C)C)nc(Nc3ccc(C(=O)O)cc3)c2C#N)cc1
inactive: SR leukemia 77.3% | RPMI-8226 leukemia 62.9% | OVCAR-8 ovarian 93.9% | OVCAR-5 ovarian 105% | OVCAR-4 ovarian 89.2% | SK-OV-3 ovarian 109% | IGROV1 ovarian 110% | OVCAR-3 ovarian 97.5% | HS 578T breast 94.2% | NCI/ADR-RES ovarian 102% | T-47D breast 71.7% | BT-549 breast 82.6% | MDA-MB-435 melanoma 99.3% | SW-620 colon 101% | MCF7 breast 80.5% | HCT-116 colon 84.4% | HCC-2998 colon 104% | KM12 colon 86.3%

Cc1csc(N/N=C/c2ccncc2)n1
inactive: SR leukemia 96.6% | RPMI-8226 leukemia 131% | OVCAR-8 ovarian 97.7% | OVCAR-5 ovarian 112% | OVCAR-4 ovarian 116% | SK-OV-3 ovarian 101% | IGROV1 ovarian 105% | OVCAR-3 ovarian 112% | HS 578T breast 104% | NCI/ADR-RES ovarian 107% | T-47D breast 94% | BT-549 breast 105% | MDA-MB-435 melanoma 104% | SW-620 colon 103% | MCF7 breast 87.1% | HCT-116 colon 97.6% | HCC-2998 colon 99.9% | KM12 colon 106%

Cc1nn(-c2cccc(Cl)c2)c(C)c1N=Nc1ccc(Br)cc1
inactive: SR leukemia 92.7% | RPMI-8226 leukemia 95.4% | OVCAR-8 ovarian 97.4% | OVCAR-5 ovarian 94.1% | OVCAR-4 ovarian 94.5% | SK-OV-3 ovarian 92.3% | IGROV1 ovarian 100% | OVCAR-3 ovarian 112% | HS 578T breast 96.6% | NCI/ADR-RES ovarian 105% | T-47D breast 80.5% | BT-549 breast 97.6% | MDA-MB-435 melanoma 99.8% | SW-620 colon 103% | MCF7 breast 89.4% | HCT-116 colon 89.5% | HCC-2998 colon 100% | KM12 colon 100%

COc1cnc2c(c1)C(=O)c1c-2n(CCCN2CCCC2)c(=O)c2cc(Cl)ccc12
inactive: RPMI-8226 leukemia 20.3% | OVCAR-8 ovarian 26.1% | OVCAR-5 ovarian 64.8% | OVCAR-4 ovarian 45.4% | SK-OV-3 ovarian 19.6% | IGROV1 ovarian 39.4% | OVCAR-3 ovarian 55% | HS 578T breast 49.1% | NCI/ADR-RES ovarian 35.1% | T-47D breast 29.3% | BT-549 breast 44.5% | MDA-MB-435 melanoma 61.1% | HCC-2998 colon 62.1% | KM12 colon 42.4%
active: SR leukemia -42.9% | SW-620 colon -89.4% | MCF7 breast -46.1% | HCT-116 colon -92.8%

O=c1c2cc(Cl)ccc2oc2ccc(OCCCCCN3CCCCCC3)cc12
inactive: SR leukemia 47.5% | RPMI-8226 leukemia 60.3% | OVCAR-8 ovarian 82.1% | OVCAR-5 ovarian 97.9% | OVCAR-4 ovarian 91.8% | SK-OV-3 ovarian 78.9% | IGROV1 ovarian 90.6% | OVCAR-3 ovarian 81.5% | HS 578T breast 83% | NCI/ADR-RES ovarian 85.7% | T-47D breast 74.4% | BT-549 breast 79% | MDA-MB-435 melanoma 80.8% | SW-620 colon 84.6% | MCF7 breast 75.3% | HCT-116 colon 57.8% | HCC-2998 colon 88.5% | KM12 colon 84.8%

CCN(CC)CC(=O)Nc1c(C)ccc(N)c1C
inactive: SR leukemia 151% | RPMI-8226 leukemia 111% | OVCAR-8 ovarian 105% | OVCAR-5 ovarian 99.2% | OVCAR-4 ovarian 99.1% | SK-OV-3 ovarian 96.7% | IGROV1 ovarian 95.4% | OVCAR-3 ovarian 109% | HS 578T breast 105% | NCI/ADR-RES ovarian 99.2% | T-47D breast 96.6% | BT-549 breast 97.2% | MDA-MB-435 melanoma 99.8% | SW-620 colon 104% | MCF7 breast 92.4% | HCT-116 colon 84% | HCC-2998 colon 96.8% | KM12 colon 114%

CC(SC(C)C(=O)N/N=C/c1cccc(Cl)c1)C(=O)N/N=C\c1cccc(Cl)c1 (stereo not given)
inactive: SR leukemia 15.8% | RPMI-8226 leukemia 64.4% | OVCAR-8 ovarian 68.1% | OVCAR-5 ovarian 115% | SK-OV-3 ovarian 90.5% | IGROV1 ovarian 70.3% | HS 578T breast 86% | NCI/ADR-RES ovarian 94.5% | T-47D breast 87.8% | BT-549 breast 102% | MDA-MB-435 melanoma 72.8% | SW-620 colon 27.7% | MCF7 breast 49.1% | HCC-2998 colon 96.5% | KM12 colon 71.7%
active: OVCAR-4 ovarian -11.1% | OVCAR-3 ovarian -30.2% | HCT-116 colon 2.39%

CCN(CC)CCCC(C)Nc1ccnc2ccc(Oc3ccccc3)cc12 (stereo not given)
inactive: SR leukemia 14.6% | RPMI-8226 leukemia 76.7% | OVCAR-8 ovarian 76.7% | OVCAR-5 ovarian 88.6% | OVCAR-4 ovarian 66.6% | SK-OV-3 ovarian 114% | IGROV1 ovarian 77% | OVCAR-3 ovarian 76.8% | HS 578T breast 82% | NCI/ADR-RES ovarian 92.8% | T-47D breast 70.7% | BT-549 breast 67.3% | MDA-MB-435 melanoma 25.8% | SW-620 colon 81.3% | MCF7 breast 69% | HCT-116 colon 48.7% | HCC-2998 colon 84% | KM12 colon 86.3%

O=C1Nc2ccc(Br)cc2/C1=N/c1nc(-c2ccccc2)cs1
inactive: SR leukemia 85.2% | RPMI-8226 leukemia 75.6% | OVCAR-8 ovarian 89.1% | OVCAR-5 ovarian 108% | OVCAR-4 ovarian 80.5% | SK-OV-3 ovarian 60.7% | IGROV1 ovarian 84% | OVCAR-3 ovarian 75% | HS 578T breast 90.3% | NCI/ADR-RES ovarian 103% | T-47D breast 58.9% | BT-549 breast 73.2% | MDA-MB-435 melanoma 97.8% | SW-620 colon 88.6% | MCF7 breast 67.4% | HCT-116 colon 75.6% | HCC-2998 colon 109% | KM12 colon 88.3%

COc1ccc(-c2conc2-n2nc(-c3ccccc3)nc2-c2ccccc2)cc1
inactive: SR leukemia 76.2% | RPMI-8226 leukemia 106% | OVCAR-8 ovarian 110% | OVCAR-5 ovarian 104% | OVCAR-4 ovarian 104% | SK-OV-3 ovarian 107% | IGROV1 ovarian 101% | OVCAR-3 ovarian 131% | HS 578T breast 111% | NCI/ADR-RES ovarian 99.1% | T-47D breast 102% | BT-549 breast 104% | MDA-MB-435 melanoma 105% | SW-620 colon 104% | MCF7 breast 89.1% | HCT-116 colon 97.2% | HCC-2998 colon 105% | KM12 colon 110%

O=S(=O)(Nc1ccc2ccccc2c1)N1CCCCC1
inactive: SR leukemia 38.1% | RPMI-8226 leukemia 82.4% | OVCAR-8 ovarian 68.2% | OVCAR-5 ovarian 79.1% | OVCAR-4 ovarian 85.1% | SK-OV-3 ovarian 52% | IGROV1 ovarian 36.3% | OVCAR-3 ovarian 53.2% | HS 578T breast 47.5% | T-47D breast 50.3% | BT-549 breast 47.3% | SW-620 colon 41% | MCF7 breast 49% | HCT-116 colon 55% | HCC-2998 colon 45.3% | KM12 colon 39.7%
active: NCI/ADR-RES ovarian 6.41% | MDA-MB-435 melanoma -0.27%

COc1ccc(/C=C(\C#N)c2cc(OC)c(OC)c(OC)c2)cc1
active: SK-OV-3 ovarian -6.74% | OVCAR-3 ovarian -25.1% | NCI/ADR-RES ovarian 2.63% | MDA-MB-435 melanoma 0.449% | MCF7 breast 3.63% | HCT-116 colon 1.54% | KM12 colon 6.76%
inactive: SR leukemia 12.1% | RPMI-8226 leukemia 12.3% | OVCAR-8 ovarian 15.6% | OVCAR-5 ovarian 38.6% | OVCAR-4 ovarian 35.4% | IGROV1 ovarian 17.9% | HS 578T breast 36% | T-47D breast 55.7% | BT-549 breast 27.3% | SW-620 colon 29.7% | HCC-2998 colon 21.7%

CC1CCCN(CCCCOc2ccc(-c3ccc(C#N)cc3)cc2)C1 (stereo not given)
inactive: SR leukemia 86.8% | RPMI-8226 leukemia 71.1% | OVCAR-8 ovarian 82.3% | OVCAR-5 ovarian 97.1% | OVCAR-4 ovarian 93.8% | SK-OV-3 ovarian 95.3% | IGROV1 ovarian 107% | OVCAR-3 ovarian 98.6% | HS 578T breast 87.4% | NCI/ADR-RES ovarian 89.7% | T-47D breast 79.1% | BT-549 breast 85.6% | MDA-MB-435 melanoma 99.4% | SW-620 colon 96.8% | MCF7 breast 86.4% | HCT-116 colon 87.8% | HCC-2998 colon 86.6% | KM12 colon 96.1%

Nc1c(C(=O)Nc2cccc(Cl)c2)sc2nc3c(cc12)C(=O)CCC3
inactive: SR leukemia 39.1% | RPMI-8226 leukemia 51.8% | OVCAR-8 ovarian 75.3% | OVCAR-5 ovarian 58.3% | OVCAR-4 ovarian 60.4% | SK-OV-3 ovarian 35.2% | IGROV1 ovarian 52.4% | OVCAR-3 ovarian 10.3% | NCI/ADR-RES ovarian 17.7% | T-47D breast 52.9% | BT-549 breast 66.4% | SW-620 colon 31.3% | MCF7 breast 16.7% | HCT-116 colon 27.4% | KM12 colon 21.6%
active: HS 578T breast 4.53% | MDA-MB-435 melanoma -39.1% | HCC-2998 colon 8.27%

CC(C)(C)c1ccc(OC(=O)Nc2ccccc2)cc1
inactive: SR leukemia 76.3% | RPMI-8226 leukemia 105% | OVCAR-8 ovarian 105% | OVCAR-5 ovarian 106% | OVCAR-4 ovarian 113% | SK-OV-3 ovarian 110% | IGROV1 ovarian 107% | OVCAR-3 ovarian 105% | HS 578T breast 103% | NCI/ADR-RES ovarian 106% | T-47D breast 99.7% | BT-549 breast 87.5% | MDA-MB-435 melanoma 107% | SW-620 colon 106% | MCF7 breast 110% | HCT-116 colon 97.4% | HCC-2998 colon 107% | KM12 colon 104%

C[C@@H]1N=C(c2ccc3ccccc3c2)Nc2nc3ccccn3c2C1=O
active: MDA-MB-435 melanoma -24.7%
inactive: SR leukemia 30.5% | RPMI-8226 leukemia 43.8% | OVCAR-8 ovarian 54.4% | OVCAR-5 ovarian 90.6% | OVCAR-4 ovarian 74.5% | SK-OV-3 ovarian 40.5% | IGROV1 ovarian 32.1% | OVCAR-3 ovarian 16.9% | HS 578T breast 29.3% | NCI/ADR-RES ovarian 44.5% | T-47D breast 41.7% | BT-549 breast 35.1% | SW-620 colon 26.3% | MCF7 breast 25.2% | HCT-116 colon 18.3% | HCC-2998 colon 77% | KM12 colon 30.3%

CN1C(=O)N(C)C2C1NN=c1s/c(=C\c3ccsc3)c(=O)n12 (stereo not given)
inactive: SR leukemia 20.6% | RPMI-8226 leukemia 58% | OVCAR-8 ovarian 59.5% | OVCAR-5 ovarian 72.6% | OVCAR-4 ovarian 89.5% | SK-OV-3 ovarian 59.7% | IGROV1 ovarian 46.9% | OVCAR-3 ovarian 14.9% | HS 578T breast 53.9% | NCI/ADR-RES ovarian 39.8% | T-47D breast 44.3% | BT-549 breast 37% | SW-620 colon 26.6% | MCF7 breast 15.2% | HCT-116 colon 18.5% | KM12 colon 18.9%
active: MDA-MB-435 melanoma -3.38%
